Most compounds without a hit are left out; they make up all but 11% or so of the library.
AmpC no deterg – inhibitors of E. coli AmpC beta-lactamase without detergent. P00811. AmpC nitrocefin hydrolysis, absorbance 480 nm, 0.0001% Triton. Potency, µM (doses to about 57.1 µM), for inactives: at the highest dose activity change, negative = inhibition, hits mostly inhibitors. 330,000 tested, 0.52% active. AID 485341;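 further: plate controls were no compound for no effect and no enzyme for full effect; nearly all actives have a fitted effect of over 20% in size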
Target sequence (P00811 whole entry, looked up): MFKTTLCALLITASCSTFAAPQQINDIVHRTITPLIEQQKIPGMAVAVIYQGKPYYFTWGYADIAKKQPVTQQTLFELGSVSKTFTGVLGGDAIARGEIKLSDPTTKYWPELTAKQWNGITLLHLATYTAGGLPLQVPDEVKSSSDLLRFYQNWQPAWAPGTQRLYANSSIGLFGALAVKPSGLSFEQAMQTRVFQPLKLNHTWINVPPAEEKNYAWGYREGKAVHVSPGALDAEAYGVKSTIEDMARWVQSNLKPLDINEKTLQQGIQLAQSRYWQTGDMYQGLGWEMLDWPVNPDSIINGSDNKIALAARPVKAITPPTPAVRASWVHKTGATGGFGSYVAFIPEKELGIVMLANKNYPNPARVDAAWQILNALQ
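AmpC (5.3 nM in the dispensed reagent) in 20 mM phosphate pH 7.0 with 0.01% (detergent screen) or 0.0001% Triton X-100 was preincubated with compounds for 15 min at room temperature. Nitrocefin was then added from an 800 uM solution, and hydrolysis was followed at 480 nm.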
HCV inhibitor – HCV inhibition | Huh7.5.1 HCVcc-Cre infection, luciferase reporter, 44 h | Potency, µM (highest dose often 41.8 µM), without a hit: top-dose activity change, negative = inhibition, actives largely listed as inhibitors | 340,000 tested, 3.4% active
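Infectious HCV cell culture screen: compound-treated cells (1,000/well, pre-plated 4 h) are infected with HCVcc-Cre at roughly 0.5 moi and grown 44 h. Infection is quantified by luciferase signal after 15 min substrate incubation at room temperature.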
AMA1 RON2 block – AMA1-RON2 (P. falciparum) interaction inhibition; AlphaScreen AMA1-biotinylated RON2 peptide binding; Potency, µM (highest dose often 58.2 µM), without a hit: at the highest dose activity change, negative = inhibition, usual class: inhibitors; 360,000 tested, 0.2% active; AID 720542;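 further: 0% = vehicle wells and -100% = peptide control; nearly all actives have a fitted effect of over 45% in size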
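AMA1 (3D7) with his tag at 25 nM final met compounds first, then biotinylated RON2 peptide at 25 nM; detection used donor plus acceptor beads, 10 µg/mL apiece, read by AlphaScreen after 30 min at room temperature.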
Pf growth 48h – P. falciparum growth inhibition at 48 hours (one generation) | P. falciparum luciferase growth in erythrocytes, 48 h | Potency, µM (doses to about 28.7 µM), without a hit: at the top dose activity change, negative = inhibition, hits mostly inhibitors | 310,000 tested, 5.9% active
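Compounds are pin-transferred into medium, infected erythrocytes (2% hematocrit, 0.1% parasitemia final) are added, and plates sit one parasite generation at 37 C in 5% CO2. Detection reagent is then added and luminescence measured.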
AmpC detergent – blocks E. coli AmpC beta-lactamase in detergent assay; P00811; AmpC hydrolysis of nitrocefin, absorbance 480 nm, 0.01% Triton; Potency, µM (highest dose often 114 µM), for the others: at the top dose activity change, negative = inhibition, actives largely listed as inhibitors; 370,000 tested, 0.041% active;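 further: 0% = no-compound wells and -100% = no-enzyme wells; nearly all actives have a fitted effect of over 25% in size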
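AmpC (5.3 nM in the dispensed reagent) in 20 mM phosphate pH 7.0 with 0.01% (detergent screen) or 0.0001% Triton X-100 was preincubated with compounds for 15 min at room temperature. Nitrocefin was then added from an 800 uM solution, and hydrolysis was followed at 480 nm.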
Pf growth 96h – inhibits malaria parasite growth, 96 h; P. falciparum luciferase reporter growth, 96 h; AID 504834; 320,000 tested, 6.9% active; Potency, µM (series often up to 28.7 µM), for inactives: top-dose activity change, negative = inhibition, actives largely listed as inhibitors
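Parasite growth measured via integrated firefly luciferase reporter in P. falciparum. Infected erythrocytes at 2% hematocrit, 0.05% parasitemia final were treated 96 hours at 37 C under 5% CO2, and luminescence was read.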
* hit, by the source's call. The call rests on the fitted dose curve; in most records, active means well fitted curve in the direction sought with a large enough effect; inconclusive means small, poorly fitted or top-dose-only effect, or another doubt; inactive means no such curve, though single readings can be large; an effect the other way counts as inactive or inconclusive. Unless noted, on the % scale 0 is the no-effect control and ±100 the full control effect; potency means the concentration at half of the fitted maximal effect.

COc1ccc(N2CCN(C(c3ccccc3)c3nnnn3Cc3ccc(F)cc3)CC2)cc1 (configuration not stated) was read as AmpC no deterg 4%, HCV inhibitor -28%, AMA1 RON2 block inconclusive, Pf growth 48h 9.3µM* and AmpC detergent -12%.
For Cc1cccc(NC(=O)CN2C(=O)COc3ccc(S(=O)(=O)N4CCC(C)CC4)cc32)c1C the results were AmpC detergent -8%.
`CCC1Oc2ccc(C)cc2N(CC(=O)NCCc2ccc(OC)c(OC)c2)C1=O` (configuration not stated) gave HCV inhibitor inconclusive and AMA1 RON2 block 1%.
For CN(CC(=O)NC1CCCCCC1)S(=O)(=O)c1ccc(Br)cc1 the results were AmpC no deterg -6%, AMA1 RON2 block -15%, Pf growth 48h 1%, AmpC detergent -7% and Pf growth 96h 5%.
`Cc1ccccc1C(=O)Oc1ccccc1C(=O)N1CCOCC1` gave AmpC no deterg -13%, HCV inhibitor 12%, AMA1 RON2 block -1%, Pf growth 48h -13%, AmpC detergent inconclusive and Pf growth 96h 8.3µM*.
`COc1ccc(N(CC(=O)NC2CCCCCC2)S(=O)(=O)c2c(C)nn(C)c2C)cc1` gave AmpC no deterg 45%, HCV inhibitor -1%, AMA1 RON2 block 60%, Pf growth 48h -24%, AmpC detergent -8% and Pf growth 96h inconclusive.
For CN1C(=O)C2(C(C#N)=C(N)N(c3ccc(Cl)cc3)C3=C2C(=O)CC(C)(C)C3)c2ccccc21 (configuration not stated) the results were AmpC no deterg 68%, HCV inhibitor 7%, AMA1 RON2 block -3%, AmpC detergent -1% and Pf growth 96h 13µM*.
For C=CCCC1CN(CCCC)S(=O)(=O)c2c(F)cccc2O1 (configuration not stated) the results were HCV inhibitor -8% and AMA1 RON2 block 16%.
Screening COc1ccc(Cn2c(-c3ccco3)nc3c(c(=O)c4ccccc4n3C)c2=O)cc1 returned AmpC no deterg -22%, HCV inhibitor inconclusive, AMA1 RON2 block -7%, Pf growth 48h 11%, AmpC detergent 2% and Pf growth 96h -2%.
c1ccc(Cn2nnnc2C(c2cccnc2)N2CCN(c3ccccc3)CC2)cc1 (configuration not stated) was read as AmpC no deterg 63%, HCV inhibitor -9%, AMA1 RON2 block -4%, Pf growth 48h 13µM* and AmpC detergent inconclusive.
Screening CCCCn1cnc2cc(NC(=O)c3cc(OC)c(OC)c(OC)c3)ccc21 returned AmpC detergent 21%.
`CCNC(=O)CC1C(=O)N(c2ccc(C)cc2)C(=O)N1CCC(C)C` (configuration not stated) gave AmpC no deterg -8%, HCV inhibitor 20%, AMA1 RON2 block 9%, Pf growth 48h 14%, AmpC detergent 4% and Pf growth 96h 12µM*.
For COc1ccc(-c2oc3c(OC)c(OC)c(OC)c(O)c3c(=O)c2OC)cc1OC the results were AmpC no deterg 140%, HCV inhibitor 10µM*, AMA1 RON2 block 70%, Pf growth 48h inconclusive, AmpC detergent 8% and Pf growth 96h 3.3µM*.
Screening Clc1ccc(OCCSc2ncccn2)c(Br)c1 returned AmpC no deterg -16%, HCV inhibitor 11µM*, AMA1 RON2 block 33%, Pf growth 48h 83%, AmpC detergent 7% and Pf growth 96h 8%.
O=C(Cn1ncc2c(=O)oc3ccccc3c21)NCC1COc2ccccc2O1 (configuration not stated) was read as AmpC no deterg -10%, HCV inhibitor 8%, AMA1 RON2 block 0%, AmpC detergent -2% and Pf growth 96h 1.9µM*.
CC(C)(C)N1C(=O)[C@H]2[C@@H](c3ccc(Br)cc3)N3C(=O)N(c4ccccc4)C(=O)[C@@]3(C)[C@H]2C1=O was read as AmpC no deterg 158%, HCV inhibitor 22%, AMA1 RON2 block -2%, Pf growth 48h inconclusive, AmpC detergent -15% and Pf growth 96h 13µM*.
Screening CCCSc1ccc([C@@H]2[C@H]3C(=O)N(CC)C(=O)[C@H]3[C@]3(C(=O)OC)CCCN23)cc1OC returned AmpC no deterg 186%, HCV inhibitor 10%, AMA1 RON2 block -9%, Pf growth 48h inconclusive, AmpC detergent -18% and Pf growth 96h inconclusive.
Screening O=C(NCc1ccco1)C1CC(=O)N(c2ccc(F)cc2)C1 (configuration not stated) returned AmpC no deterg -10%, HCV inhibitor 17%, AMA1 RON2 block 1%, Pf growth 48h 15%, AmpC detergent 2% and Pf growth 96h -20%.
Screening C=C(C)CNC(=O)c1ccc(OC2CCN(S(=O)(=O)N(C)C)CC2)cc1 returned AmpC no deterg 25%, HCV inhibitor -3%, AMA1 RON2 block 2%, Pf growth 48h 2%, AmpC detergent 8% and Pf growth 96h 13µM*.
CCN1C/C(=C/c2ccc(N3CCOCC3)cc2)C(=O)/C(=C/c2ccc(N3CCOCC3)cc2)C1 was read as AmpC no deterg 215%, HCV inhibitor inconclusive, AMA1 RON2 block -29%, Pf growth 48h 7.4µM*, AmpC detergent 3% and Pf growth 96h 4.1µM*.
For CCOc1ccc(C(=O)NCC(c2ccco2)S(=O)(=O)c2cccs2)cc1 (configuration not stated) the results were AmpC detergent 1%.
CCOc1ccc(NC(=O)CC2C(=O)N(CC)C(=S)N2CCN2CCOCC2)cc1 (configuration not stated) was read as AmpC no deterg 99%, HCV inhibitor 4%, AMA1 RON2 block -1%, Pf growth 48h inconclusive, AmpC detergent -11% and Pf growth 96h -6%.
Screening CN1CCN(c2oc(COc3ccc(-c4ccccc4)cc3)nc2C#N)CC1 returned AmpC no deterg 204%, HCV inhibitor 5µM*, AMA1 RON2 block inconclusive, Pf growth 48h -19%, AmpC detergent inconclusive and Pf growth 96h -17%.
For CC(C)CCn1c(=O)c2sccc2n2c(CCCC(=O)NCCc3ccccc3)nnc12 the results were AmpC detergent 19%.
O=C(NC1CCN(Cc2ccccc2)CC1)c1cccc(S(=O)(=O)Nc2ccc(F)cc2)c1 was read as AmpC no deterg -1%, HCV inhibitor inconclusive, AMA1 RON2 block 18%, Pf growth 48h 4.1µM*, AmpC detergent -11% and Pf growth 96h 2.1µM*.
NC(=O)C1CCN(S(=O)(=O)c2ccccc2[N+](=O)[O-])CC1 was read as AmpC no deterg 0%, HCV inhibitor 11%, AMA1 RON2 block 14%, Pf growth 48h 0%, AmpC detergent 1% and Pf growth 96h inconclusive.
Screening O=C(Nc1cccc(F)c1)C1CCN(c2nc3ccccc3nc2C(F)(F)F)CC1 returned AmpC detergent 6%.
`O=C(CNc1ccccc1)N/N=C/c1cn(-c2ccccc2)nc1-c1ccccc1` gave AmpC no deterg 3%, HCV inhibitor 21%, AMA1 RON2 block 0%, Pf growth 48h 12µM*, AmpC detergent 0% and Pf growth 96h inconclusive.
